The entries come from a sample that favours hits as a whole.
HIV RNase H inh-1: HIV-1 RT RNase H inhibitors, primary screen, biochemical, fluorescence | Gag-Pol polyprotein (Human immunodeficiency virus type 1 group M subtype B (isolate … | inhibition, % at 10 µM | AID 565, 2006 | 65,000 compounds, 1.9% hits | RT-RNase H RNA/DNA duplex cleavage; in the data active means inhibition above about 50%
HIV RNase H inh-2: HIV-1 RT RNase H inhibitors, retest, confirmation, biochemical; shares compounds with HIV RNase H inh-1; Recombinant RT RNase H, fluorescent RNA/DNA duplex cleavage; inhibition, % at 10 µM; 1,000 compounds, 39% hits; in the data active means inhibition above about 48%
An asterisk follows results filed as active.

SMILES | HIV RNase H inh-1 | others
C=CCN=C(NC#N)SCc1ccccc1Cl | -50
CCCC(C(=O)NCc1ccco1)N(C(=O)CNS(=O)(=O)c1ccccc1)c1ccccc1OC (stereo unspecified) | 6
CC1C(=NO)C(C)C(c2ccc(N(C)C)cc2)NC1c1ccc(N(C)C)cc1 (stereo unspecified) | 28
Fc1cccc(CN2CCCCCCC2)c1 | -2
N#CC1=C(N)N(c2ccccc2)C2=C(C(=O)CCC2)C1c1cccs1 (stereo unspecified) | 35
CN1CCN(Cc2ccc(-c3ccc(Cl)cc3)o2)CC1 | -4
O=C(Nc1sc2c(c1C(=O)NC1CCCCC1)CCC2)c1ccco1 | 24
CCOc1ccc(N2C(=O)CCC2=O)cc1 | -1
Cc1cccc(NC(=O)Cn2c(=O)oc3ccccc32)c1 | 42
CN1CCCN(C(=O)Cc2c(Cl)cccc2Cl)c2nc3ccccc3nc21 | -1
CC(NC(=O)c1ccc(S(=O)(=O)N(C)C)cc1)c1ccccc1 (stereo unspecified) | -5
COCCOC(=O)C1=C(C)N=C2SCCC(=O)N2C1c1cccc(Br)c1 (stereo unspecified) | -4
COCCSc1ccccc1C(=O)NCCCn1ccnc1 | 18
O=C(NC(Cc1ccccc1)c1nc2ccccc2[nH]1)C1CC(=O)N(c2ccc3c(c2)OCCO3)C1 (stereo unspecified) | -1
CCn1c(Cc2ccccc2)nnc1SCC(=O)Nc1nccs1 | -13
COc1ccc(-c2nc(-c3ccc(NC(=O)c4ccc(Br)o4)cc3)no2)cc1OC | -5
Nc1c(C(=O)NCc2cccnc2)sc(=S)n1-c1ccccc1 | 60* | HIV RNase H inh-2=63*
Cc1ccc(-c2nc3s/c(=C\c4ccco4)c(=O)n3n2)cc1 | -15
CCOC(=O)c1cc(-c2ccc(C)cc2)n(CC(=O)NCc2ccco2)c1C | 58* | HIV RNase H inh-2=31
O=C(CSc1nnc(Cc2ccccc2)o1)Nc1ccc(Br)cn1 | 6
COc1ccc(C(=O)Nn2c(SCC(=O)NCc3ccco3)nc3ccccc3c2=O)cc1 | -1
COc1cc(C(=O)OCC(=O)Nc2cc(C)on2)ccc1OCc1ccccc1Cl | 52* | HIV RNase H inh-2=21
CCn1c(-c2ccc(C(C)(C)C)cc2)n[nH]c1=S | 64* | HIV RNase H inh-2=9
CCn1ncc(C2=NOC(C(=O)NCc3ccc(OC)cc3)C2)c1C (stereo unspecified) | -11
COc1cccc(-n2nnnc2SCC(=O)NCCc2ccccc2)c1 | 70* | HIV RNase H inh-2=38
SMILES | HIV RNase H inh-1 | others
C=CCn1c(N)c(C(=O)NCc2ccco2)sc1=S | -1
O=C(O)c1ccc2c(c1)NC(=O)C(N1CCCC1)S2 (stereo unspecified) | 92* | HIV RNase H inh-2=63*
COc1cccc(-n2c(SCC(=O)N3CCCC3)nc3c([nH]c4ccccc43)c2=O)c1 | 45
COc1ccc(-c2nn3cnnc3s2)cc1OC | -9
COc1ccc(-c2nc(N)nc(C)c2Oc2ccccc2Br)c(O)c1 | -17
COc1cc(-c2nnc3sc(-c4cccnc4)nn23)cc(OC)c1OC | 76* | HIV RNase H inh-2=93*
CCCCn1c2c(c(=O)n(C)c1=O)C(c1ccc(OC)cc1)N1CCCCCC1=N2 (stereo unspecified) | -14
CCOC(=O)C1CCCN(C(=O)Nc2cccc(Cl)c2)C1 (stereo unspecified) | -1
N=C1C(c2nc3ccccc3c(=O)[nH]2)=C(O)CN1CCc1ccccc1 | 75* | HIV RNase H inh-2=6
O=C1C2C3c4ccccc4C(c4ccccc43)C2C(=O)N1Cc1ccco1 (stereo unspecified) | -4
CN1C(=O)C2(C(C#N)=C(N)Oc3c2oc(CO)cc3=O)c2ccccc21 (stereo unspecified) | -8
COc1ccc(-n2nc3c(c2NC(=O)c2cc4ccccc4oc2=O)CS(=O)(=O)C3)cc1 | 24
CCCCCCn1c(SCC(=O)Nc2cc(C)on2)nc2ccccc2c1=O | 47
CNS(=O)(=O)c1cc(OC)ccc1OC | 0
COc1ccc(N2C(=O)CC(Sc3nnc(-c4ccccc4)o3)C2=O)cc1 (stereo unspecified) | -1
CCSC1=C(C#N)C(c2cccc(O)c2)CC(=O)N1 (stereo unspecified) | -8
CC(C)CCNC(=O)C(c1ccco1)N(Cc1ccc(F)cc1)C(=O)c1snc(C(N)=O)c1N (stereo unspecified) | 15
CN(C)c1cc(O)c(C(=S)Nc2ccccc2)c(N(C)C)c1 | -75
COc1cc(-c2nnc3sc(Cc4ccc(Cl)cc4)nn23)cc(OC)c1OC | 56* | HIV RNase H inh-2=92*
CCOC(=O)c1c(-c2cccs2)csc1NC(=O)c1ccco1 | 28
COc1ccc(CCNC(=O)C2CCN(Cc3nc(-c4ccc(Cl)cc4)oc3C)CC2)cc1OC | -1
CCCCSc1c(C)c2cc3c(cc2[nH]c1=O)OCO3 | 14
CC1(O)c2ccccc2C(=O)N1Cc1ccccc1 (stereo unspecified) | -10
Cc1ccc(-c2ccc(=O)n(CC(=O)N3CCN(c4cccc(C)c4)C(C)C3)n2)cc1 (stereo unspecified) | -23
Cc1ccc(CN(Cc2cccnc2)C(=O)CN2C(=O)COc3ccccc32)o1 | -6
SMILES | HIV RNase H inh-1 | others
CC(C)COCC1CC2(CC(C)(c3csc(N)n3)OC2=O)C(=O)O1 (stereo unspecified) | 1
c1csc(-c2nn3c(C4COc5ccccc5O4)nnc3s2)c1 (stereo unspecified) | 91* | HIV RNase H inh-2=62*
Cc1ccc(-n2nnnc2SCC(N)=O)c(C)c1 | -44
Cc1oc(-c2ccc(Cl)cc2)cc1-c1nn2c(-c3ccoc3C)nnc2s1 | 86* | HIV RNase H inh-2=55*
Cc1csc(NC(=O)c2sc3nc(-c4cccs4)ccc3c2N)n1 | 47
Cc1ccccc1N1C(=O)C(Cl)=C(N2CCCCCC2)C1=O | 9
Cc1cc(NC(=O)c2ccc(S(=O)(=O)N3CCOCC3)cc2)nc2c1c(=O)oc1ccccc12 | 41
Cc1cccc2cc(C#N)c(NCCNS(=O)(=O)c3ccc4c(c3)OCCO4)nc12 | -1
Cc1ccc(Cn2c(Sc3ncccn3)nc3c2c(=O)[nH]c(=O)n3C)cc1 | 4
N#CCCN1CCN(C(=S)c2ccc(-c3ccc(Cl)cc3)o2)CC1 | 56* | HIV RNase H inh-2=13
O=C(CSc1nc2ccccc2c2nc3ccccc3n12)NCc1ccco1 | 84* | HIV RNase H inh-2=64*
COc1ccc(OC)c(-n2nnnc2SCC(=O)NCCc2ccccc2)c1 | -26
Cc1cc(C(=O)Nc2cccnc2)no1 | 2
O=C(O)CCCC(=O)Nc1nc(-c2ccccc2)cs1 | -6
Clc1ccc(-c2nnc3sc(-c4ccc(Br)o4)nn23)cc1 | 48
CCCCC(=O)Nc1ccc(Cl)cn1 | -9
O=C(CN1CCN(S(=O)(=O)c2ccc(Cl)cc2)CC1)Nc1ccc2c(c1)OCCO2 | -7
S=C(N=Nc1ccccc1)NNc1ccccc1 | 69* | HIV RNase H inh-2=32
CCCC(C(=O)NC1CCCCC1)N(CC1CCCO1)C(=O)CNS(=O)(=O)c1ccc(F)cc1 (stereo unspecified) | 58* | HIV RNase H inh-2=12
CCC(c1nnnn1C(C)C)N1CCN(C2CCCC2)CC1 (stereo unspecified) | -14
CCc1c(C)nc(N)n2c(SCC(=O)N3CCN(c4ccccc4OC)CC3)nnc12 | -5
CCOC(=O)c1cccc(NC(=O)CSc2nnc(-c3cccnc3)n2C)c1 | 0
CCOC(=O)C1=C(CC)OC(N)=C(C#N)C1c1cc(OC)ccc1OC (stereo unspecified) | -28
